Screens deposited in PubChem by National Center for Advancing Translational Sciences (NCATS).
Shown is part of a subset that was picked to be rich in hits.
LmPK inh: inhibitors of Leishmania mexicana pyruvate kinase | Q27686 | purified LmPK, Kinase-Glo ATP luminescence, 1 h | Potency, µM (highest dose often 57.5 µM), without a hit: top-dose activity change, negative = inhibition, most hits filed as inhibitors | 290,000 tested, 0.37% active | AID 1721; note: potency is the fitted concentration of half-maximal effect; % is set by controls: 0 for no effect and ±100 for the full control effect
Target sequence (Q27686 whole entry, looked up): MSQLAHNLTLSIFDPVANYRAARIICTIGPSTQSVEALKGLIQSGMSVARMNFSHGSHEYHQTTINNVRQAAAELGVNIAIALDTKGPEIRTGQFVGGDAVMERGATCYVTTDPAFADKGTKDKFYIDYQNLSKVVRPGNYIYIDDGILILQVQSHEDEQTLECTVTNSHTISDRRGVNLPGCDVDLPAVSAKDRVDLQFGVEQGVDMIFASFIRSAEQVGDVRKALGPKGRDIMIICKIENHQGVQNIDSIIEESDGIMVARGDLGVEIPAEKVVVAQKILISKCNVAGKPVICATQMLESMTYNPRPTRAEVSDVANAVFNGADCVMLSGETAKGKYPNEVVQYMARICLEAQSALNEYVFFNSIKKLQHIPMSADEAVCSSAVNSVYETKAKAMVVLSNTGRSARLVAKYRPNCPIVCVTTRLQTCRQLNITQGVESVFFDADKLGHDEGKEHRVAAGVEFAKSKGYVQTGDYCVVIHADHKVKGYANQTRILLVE
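0.1 nM LmPK, 0.5 mM PEP, 0.1 mM ADP; 50 mM imidazole pH 7.2, 7 mM MgCl2, 50 mM KCl; 1 h RT. Kinase-Glo luminescence readout, normalized to no-enzyme (full inhibition) and uninhibited wells.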
Shiga inhibitor: Shiga toxin inhibition | 290,000 tested, 9.2% active | Vero cells, Shiga toxin protein synthesis inhibition reporter | inhibition, % at 38.7 µM; in the data active = inhibition mostly above about 28%, no sharp cut-off; inactive = mostly below about 43%; note: 0% is about no effect
Sm TGR inh: S. mansoni TGR enzyme inhibition; Q962Y6; purified TGR, DTNB reduction, TNB absorbance 405 nm; Potency, µM (highest dose often 114 µM), for the others: at the highest dose activity change, negative = inhibition, usual class: inhibitors; 360,000 tested, 3% active; note: potency is the fitted concentration of half-maximal effect; % is set by controls: 0 for no effect and ±100 for the full control effect; nearly all actives have a fitted effect of over 60% in size
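Kinetic colorimetric format: TGR-catalysed, NADPH-driven DTNB reduction monitored via TNB absorbance. Enzyme dispensed at 20 nM; compound exposure 15 min at room temperature before reaction start.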
TbPYK inhibitor: blocks Trypanosoma brucei pyruvate kinase | Q57TT1 | TbPYK enzyme, Kinase-Glo Plus ATP luminescence, 45 min | Potency, µM (doses to about 76.8 µM), inactives show top-dose activity, negative = inhibition, actives largely listed as inhibitors | 410,000 tested, 0.12% active | AID 624173; note: potency is the fitted concentration of half-maximal effect; % is set by controls: 0 for no effect and ±100 for the full control effect; nearly all actives have a fitted effect of over 50% in size
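Enzyme and substrate buffer are dispensed first and compound is pin-transferred. ADP at 130 uM final then starts the reaction, which runs 45 min at room temperature. Detection reagent is added for 10 min before luminescence is imaged.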
Cycloheximide cs: counter-screen for Shiga toxin inhibitors: cycloheximide protein synthesis inhibition | cell reporter, cycloheximide protein synthesis inhibition counterscreen | max response, % | 300,000 tested, 12% active | AID 2314; in the data active = max response mostly above about 13%, no sharp cut-off; inactive = mostly below about 14%; note: read at 38.3 µM for the half of the compounds with a filed dose; 0% is about no effect
Giardia FBPA inh-1: Giardia lamblia aldolase inhibition; A8B2U2; purified Giardia FBPA; Potency, µM (titrated, usually from 59.6 µM), inactives show at the top dose activity, negative = inhibition, actives largely listed as inhibitors; 290,000 tested, 0.71% active; AID 2451; note: potency is the fitted concentration of half-maximal effect; % is set by controls: 0 for no effect and ±100 for the full control effect; nearly all actives have a fitted effect of over 55% in size
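Giardia FBPA (40 nM reagent) was preincubated 10 min at RT with compound (up to 57.5 uM final), then substrate plus GAPDH/TPI/NAD/arsenate coupling system with diaphorase/resazurin was added; resorufin fluorescence (525/598 nm) was read after 20 min.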
Giardia growth: Giardia lamblia growth inhibition. AID 2785. shares compounds with Giardia FBPA inh-1. Giardia lamblia trophozoite growth inhibition. Potency, µM (titrated, usually from 57.5 µM), inactives show top-dose activity change, negative = inhibition, most hits filed as inhibitors. 1,500 tested, 5% active;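 note: potency is the fitted concentration of half-maximal effect; trophozoites exposed to compound for 48 h at 37 °C; % is set by controls: 0 for no effect and ±100 for the full control effect; nearly all actives have a fitted effect of over 70% in size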
Mammal cell tox: toxic to mammalian cells in Giardia aldolase counter-screen | AID 2786 | shares compounds with Giardia FBPA inh-1 | Potency, µM (top dose mostly 57.5 µM), without a hit: at the highest dose viability change, negative = toxicity, actives largely listed as inhibitors | mammalian cell viability counter-screen, qHTS | 1,500 tested, 4% active;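 note: Chinese hamster ovary cells used as mammalian cytotoxicity surrogate; viability measured as cellular ATP by luminescence; potency is the fitted concentration of half-maximal effect; compound exposure lasted 48 h before reading; % is set by controls: 0 for no effect and ±100 for the full control effect; nearly all actives have a fitted effect of over 60% in size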
Giardia FBPA inh-2: confirmation of Giardia fructose-bisphosphate aldolase inhibitors | shares compounds with Giardia FBPA inh-1 | purified Giardia aldolase enzyme activity, qHTS | Potency, µM (top dose mostly 57.5 µM), for the others: top-dose activity change, negative = inhibition, actives largely listed as inhibitors | 1,500 tested, 5% active | AID 2787; note: potency is the fitted concentration of half-maximal effect; % is set by controls: 0 for no effect and ±100 for the full control effect; nearly all actives have a fitted effect of over 45% in size
Rabbit aldolase: selectivity test for Giardia aldolase inhibitors: rabbit aldolase | shares compounds with Giardia FBPA inh-1 | Rabbit muscle FBPA enzyme inhibition, selectivity counter-screen | Potency, µM (highest dose often 57.5 µM), for inactives: at the highest dose activity, negative = inhibition, usual class: inhibitors | 1,500 tested, 4% active; note: potency is the fitted concentration of half-maximal effect; % is set by controls: 0 for no effect and ±100 for the full control effect; nearly all actives have a fitted effect of over 60% in size
Target sequence (P00883 whole entry, looked up): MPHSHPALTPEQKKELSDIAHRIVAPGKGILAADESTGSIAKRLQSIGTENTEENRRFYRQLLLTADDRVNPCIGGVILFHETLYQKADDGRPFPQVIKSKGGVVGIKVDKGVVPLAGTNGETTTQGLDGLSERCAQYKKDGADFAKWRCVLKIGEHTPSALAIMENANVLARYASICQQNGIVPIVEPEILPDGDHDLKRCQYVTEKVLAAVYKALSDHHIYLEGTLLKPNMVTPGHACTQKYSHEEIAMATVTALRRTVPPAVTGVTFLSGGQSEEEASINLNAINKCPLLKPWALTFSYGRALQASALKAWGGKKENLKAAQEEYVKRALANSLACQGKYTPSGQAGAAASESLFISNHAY
GAPDH counter: counter-screen for Giardia aldolase inhibitors: GAPDH coupling enzyme | AID 2795 | Potency, µM (titrated, usually from 57.5 µM), without a hit: top-dose activity change, negative = inhibition, actives largely listed as inhibitors | GAPDH coupling enzyme counterscreen, biochemical, qHTS | 1,500 tested, 6% active | shares compounds with Giardia FBPA inh-1; note: potency is the fitted concentration of half-maximal effect; % is set by controls: 0 for no effect and ±100 for the full control effect; nearly all actives have a fitted effect of over 55% in size
* hit, by the source's call; [ ] = another dose, or the depositor's remark. Unless noted, calls come from the whole dose curve; as a rule, active = well fitted curve in the direction sought with a large enough effect; inconclusive = small, poorly fitted or top-dose-only effect, or another doubt; inactive = no such curve, though single readings can be large; an effect the other way counts as inactive or inconclusive.

What do the screens show for `Cc1ccc(Cn2c(C)c(CNCc3ccc(OC(C)C)cc3)c(C(=O)O)c2C)cc1`?
Sm TGR inh: -20%; TbPYK inhibitor: -7%

What do the screens show for `Cc1ccccc1CNC(=O)C1CCN(c2nnc(-n3c(C)ccc3C)s2)CC1`?
Sm TGR inh: -29%; TbPYK inhibitor: -1%

What do the screens show for `NS(=O)(=O)c1ccc(N=Nc2c(O)ccc3ccccc23)cc1`?
LmPK inh: -2%; Shiga inhibitor: -12; Sm TGR inh: 0%; TbPYK inhibitor: -6%; Cycloheximide cs: -2; Giardia FBPA inh-1: -18%

What do the screens show for `O=C(NCc1ccccc1)c1ccc(NC(=O)c2ccco2)cc1`?
LmPK inh: -8%; Shiga inhibitor: 6; Sm TGR inh: -10%; TbPYK inhibitor: -7%; Cycloheximide cs: -4

Results for O=C(NCc1ccco1)c1ccc(N2CCCC2=O)cc1 ?
LmPK inh: 0%; Shiga inhibitor: 22; Sm TGR inh: 1%; TbPYK inhibitor: 2%; Cycloheximide cs: 9; Giardia FBPA inh-1: 2%

Results for CCCCCCCCCCCCCCOS(=O)(=O)O ?
Shiga inhibitor: -4; Cycloheximide cs: -6; Giardia FBPA inh-1: inconclusive

How did O=C(Nc1ccccc1C(=O)O)/C(=C/c1ccc([N+](=O)[O-])cc1)NC(=O)c1ccc(Br)o1 do in these assays?
LmPK inh: 2%; Shiga inhibitor: 26; Sm TGR inh: inconclusive; TbPYK inhibitor: 4%; Cycloheximide cs: 4; Giardia FBPA inh-1: 18µM*; Giardia growth: 73%; Mammal cell tox: 4%; Giardia FBPA inh-2: -21%; Rabbit aldolase: -24%; GAPDH counter: -20%

Results for CC1(C)CC(Cc2nc(=S)[nH][nH]2)C(=O)O1 (stereo not drawn) ?
LmPK inh: -1%; Shiga inhibitor: 20; Sm TGR inh: 3%; TbPYK inhibitor: -5%; Cycloheximide cs: -2; Giardia FBPA inh-1: 6.3µM*; Giardia growth: 3%; Mammal cell tox: -8%; Giardia FBPA inh-2: 5%; Rabbit aldolase: 8%; GAPDH counter: 8%

How did CCOc1cc(/C=N/Nc2nnc(C)n2N)ccc1O do in these assays?
LmPK inh: -1%; Shiga inhibitor: 50*; Sm TGR inh: 50µM*; TbPYK inhibitor: 2%; Cycloheximide cs: 25*; Giardia FBPA inh-1: 16µM*; Giardia growth: -17%; Mammal cell tox: 14%; Giardia FBPA inh-2: inconclusive; Rabbit aldolase: inconclusive; GAPDH counter: inconclusive

What do the screens show for `CCc1nnc(N/N=C/c2cc(C)c(C)cc2C)n1N`?
LmPK inh: -2%; Shiga inhibitor: 10; Sm TGR inh: inconclusive; TbPYK inhibitor: -2%; Cycloheximide cs: -2; Giardia FBPA inh-1: 13µM*; Giardia growth: 17%; Mammal cell tox: -4%; Giardia FBPA inh-2: -24%; Rabbit aldolase: -8%; GAPDH counter: -5%

How did O=C(O)Cn1c2c(c3ccccc31)CSc1ccc(Cl)cc1-2 do in these assays?
LmPK inh: 1%; Shiga inhibitor: -16; Sm TGR inh: -20%; TbPYK inhibitor: -7%; Cycloheximide cs: -4; Giardia FBPA inh-1: 7.1µM*; Giardia growth: 0%[10.4 µM]; Mammal cell tox: 2%; Giardia FBPA inh-2: 17%; Rabbit aldolase: 13%; GAPDH counter: 16%

How did N#Cc1ccccc1NC(=S)NC(=O)c1cccs1 do in these assays?
LmPK inh: -5%; Shiga inhibitor: 77*; Sm TGR inh: 3.5µM*; TbPYK inhibitor: -12%; Cycloheximide cs: 31*; Giardia FBPA inh-1: 10µM*; Giardia growth: inconclusive; Mammal cell tox: -13%; Giardia FBPA inh-2: inconclusive; Rabbit aldolase: inconclusive; GAPDH counter: inconclusive

What do the screens show for `O=C(CSc1nc2ccsc2c(=O)n1-c1ccc(Br)cc1)NCc1ccc(Cl)cc1`?
Sm TGR inh: 2%; TbPYK inhibitor: 4%

How did Cc1nnc(N/N=C/c2c(Cl)cccc2Cl)n1N do in these assays?
LmPK inh: -4%; Shiga inhibitor: 39; TbPYK inhibitor: -4%; Cycloheximide cs: 12; Giardia FBPA inh-1: 22µM*; Giardia growth: 13%; Mammal cell tox: 8%; Giardia FBPA inh-2: -15%; Rabbit aldolase: -3%; GAPDH counter: -1%

What do the screens show for `Cc1cc(S(=O)(=O)Nc2cccc(-c3ccc(N4CCOCC4)nn3)c2)c(C)cc1Cl`?
Sm TGR inh: 3%; TbPYK inhibitor: 12%

How did Cc1c2cnn(CC(=O)Nc3cccc(C(F)(F)F)c3)c(=O)c2c(C)n1Cc1ccccc1Cl do in these assays?
Sm TGR inh: -6%; TbPYK inhibitor: 1%

How did CC(NC(=S)NNS(=O)(=O)c1cccc([N+](=O)[O-])c1)c1ccccc1 (stereo not drawn) do in these assays?
LmPK inh: 0%; Shiga inhibitor: -5; Sm TGR inh: inconclusive; TbPYK inhibitor: -12%; Cycloheximide cs: 1; Giardia FBPA inh-1: 16µM*; Giardia growth: 12%; Mammal cell tox: 12%; Giardia FBPA inh-2: 3%; Rabbit aldolase: 15%; GAPDH counter: 26%

How did CCN(C(=O)c1nn(-c2ccc(C)cc2)c(=O)c2c1c1ccccc1n2C)c1ccc(F)cc1 do in these assays?
Sm TGR inh: 6%; TbPYK inhibitor: -1%

What do the screens show for `CCOC(=O)c1[nH]cnc1C(=O)O`?
LmPK inh: 1%; Shiga inhibitor: -2; Sm TGR inh: 12%; TbPYK inhibitor: 2%; Cycloheximide cs: -4; Giardia FBPA inh-1: 18µM*; Giardia growth: 21%; Mammal cell tox: 5%; Giardia FBPA inh-2: 5%; Rabbit aldolase: 1%; GAPDH counter: 4%

Results for CCn1cc(Cl)c(C(=O)Nc2nccs2)n1 ?
LmPK inh: -3%; Shiga inhibitor: 32*; Sm TGR inh: -1%; TbPYK inhibitor: 2%; Cycloheximide cs: 33*; Giardia FBPA inh-1: 4µM*; Giardia growth: -8%[10.4 µM]; Mammal cell tox: -4%; Giardia FBPA inh-2: 1%; Rabbit aldolase: 3%; GAPDH counter: 8%
